From PubChem BioAssay AID1159580 (chemical genetic matrix, 2015)
Screen size: about 5,500 compounds; about 2,000 (36%) were called active. Another 18% or so got no clear call; they are omitted. No stated cut-off is given here; in the data, active means normalized growth mostly below about 0.91 (no sharp cut-off); inconclusive means no clear call, values can overlap the other calls; inactive means mostly above about 0.92. The list shows a part of the results.

Test: chemical genetic growth profiling, strain panel (AID 1159580);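 further: tested at 20 µM; growth read once vehicle control cultures reached saturation at 30 °C; 1 = growth at the plate median or of vehicle wells; lower values mean less growth of the strain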
Conditions: S. cerevisiae deletion strains, growth OD

Measured: normalized growth

Cc1ccc2c(Cl)cc(Cl)c(O)c2n1
inactive: locus YAL021C, strain ccr4, hits give low values 0.998 | locus YAL026C, strain drs2, hits give low values 1.02 | locus YAL030W, strain snc1, hits give low values 1.01 | locus YBL061C, strain skt5, hits give low values 1.02 | locus YBR009C, strain hhf1, hits give low values 1.02 | locus YBR023C, strain chs3, hits give low values 1.02 | locus YBR171W, strain sec66, hits give low values 1.04 | locus YBR231C, strain swc5, hits give low values 1.03 | locus YBR279W, strain paf1, hits give low values 1.02 | locus YCL011C, strain gbp2, hits give low values 1.01 | locus YCL016C, strain dcc1, hits give low values 1.02 | locus YCL069W, strain vba3, hits give low values 1.01 | locus YCR088W, strain abp1, hits give low values 1.02 | locus YDL005C, strain med2, hits give low values 1.02 | locus YDL040C, strain nat1, hits give low values 1.02 | locus YDR001C, strain nth1, hits give low values 1.02 | locus YDR069C, strain doa4, hits give low values 1.03 | locus YDR137W, strain rgp1, hits give low values 1.06 | locus YDR159W, strain sac3, hits give low values 1.02 | locus YDR195W, strain ref2 0.987 | locus YDR297W, strain sur2, hits give low values 1.02 | locus YDR334W, strain swr1, hits give low values 1.02 | locus YDR335W, strain msn5, hits give low values 1.01 | locus YDR392W, strain spt3, hits give low values 1.02 | locus YEL003W, strain gim4, hits give low values 1.01 | locus YEL037C, strain rad23, hits give low values 1.02 | locus YEL061C, strain CIN8 (second series), hits give low values 1.01 | locus YER015W, strain faa2, hits give low values 1.01 | locus YER016W, strain bim1, hits give low values 1.02 | locus YER111C, strain swi4, hits give low values 1.02 | locus YER155C, strain BEM2 (second series), hits give low values 1.02 | locus YFR010W, strain ubp6, hits give low values 1.01 | locus YGL167C, strain pmr1, hits give low values 1.03 | locus YGL173C, strain kem1, hits give low values 1.02 | locus YGL227W, strain vid30, hits give low values 1.05 | locus YGL240W, strain doc1, hits give low values 1.02 | locus YGL253W, strain hxk2, hits give low values 1.01 | locus YHR013C, strain ard1, hits give low values 1.04 | locus YHR027C, strain rpn1, hits give low values 1.02 | locus YHR142W, strain chs7, hits give low values 1.03 | locus YJL092W, strain hpr5, hits give low values 1.02 | locus YJL095W, strain BCK1 (second series), hits give low values 1.04 | locus YJL115W, strain asf1, hits give low values 1.03 | locus YJL129C, strain trk1, hits give low values 1.02 | locus YJL154C, strain vps35, hits give low values 1.02 | locus YJL164C, strain tpk1, hits give low values 1.02 | locus YJL166W, strain qcr8, hits give low values 1.04 | locus YJL187C, strain SWE1, hits give low values 0.999 | locus YKL160W, strain elf1, hits give low values 1.02 | locus YKR026C, strain gcn3, hits give low values 1.02 | locus YKR091W, strain srl3, hits give low values 1.02 | locus YLL001W, strain dnm1, hits give low values 1.02 | locus YLL026W, hits give low values 0.999 | locus YLL041C, strain sdh2, hits give low values 1.03 | locus YLR027C, strain aat2, hits give low values 1.02 | locus YLR221C, strain rsa3, hits give low values 1.01 | locus YLR258W, strain gsy2, hits give low values 1.02 | locus YLR262C, strain YPT6 (second series), hits give low values 1 | locus YLR320W, strain mms22, hits give low values 1.03 | locus YLR342W, strain FKS1, hits give low values 1.05 | locus YLR357W, strain rsc2, hits give low values 1.04 | locus YLR370C, strain arc18, hits give low values 1.02 | locus YLR384C, strain iki3, hits give low values 1.03 | locus YML120C, strain ndi1, hits give low values 1 | locus YMR058W, strain fet3, hits give low values 1.01 | locus YMR125W, strain sto1, hits give low values 1.02 | locus YMR129W, hits give low values 1.01 | locus YMR205C, strain PFK2, hits give low values 1.02 | locus YMR231W, strain pep5, hits give low values 1.02 | locus YNL071W, strain lat1, hits give low values 1.01 | locus YNL209W, strain ssb2, hits give low values 1.01 | locus YNL248C, strain rpa49, hits give low values 1.01 | locus YNL322C, strain KRE1 (second series), hits give low values 1.03 | locus YNR049C, strain mso1, hits give low values 1.03 | locus YOR001W, strain rrp6, hits give low values 1.02 | locus YOR070C, strain gyp1, hits give low values 1.03 | locus YOR080W, strain dia2, hits give low values 1.02 | locus YOR083W, strain WHI5, hits give low values 1.03 | locus YOR106W, strain vam3, hits give low values 1.01 | locus YOR265W, strain rbl2, hits give low values 1.01 | locus YOR270C, strain vph1, hits give low values 1.02 | locus YOR290C, strain snf2, hits give low values 1.03 | locus YPL051W, strain arl3, hits give low values 1.01 | locus YPL078C, strain atp4, hits give low values 1.01 | locus YPL106C, strain sse1, hits give low values 1 | locus YPL240C, strain hsp82, hits give low values 1.01
